Source: PubChem BioAssay AID1053173 (Broad Institute, 2014)
About 390 (26%) of roughly 1,500 compounds were called active. How the calls were made is not given here. Not all results are given here. Potency and affinity values are given separately.

Molecular target: Histone-lysine N-methyltransferase NSD2 (Homo sapiens) (UniProt O96028)
Assay: NSD2 methyltransferase inhibitors, dose response, biochemical, AlphaScreen, cherry-picked samples (AID 1053173);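 further: 0% = neutral control wells and -100% = positive control wells on each plate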
Conditions: NSD2 H4 peptide methylation, 120 min; series mostly up to 10 µM; activity change, negative = inhibition: at the top concentration

Histone-lysine N-methyltransferase NSD2 (Homo sapiens), sequence (O96028 whole entry, looked up): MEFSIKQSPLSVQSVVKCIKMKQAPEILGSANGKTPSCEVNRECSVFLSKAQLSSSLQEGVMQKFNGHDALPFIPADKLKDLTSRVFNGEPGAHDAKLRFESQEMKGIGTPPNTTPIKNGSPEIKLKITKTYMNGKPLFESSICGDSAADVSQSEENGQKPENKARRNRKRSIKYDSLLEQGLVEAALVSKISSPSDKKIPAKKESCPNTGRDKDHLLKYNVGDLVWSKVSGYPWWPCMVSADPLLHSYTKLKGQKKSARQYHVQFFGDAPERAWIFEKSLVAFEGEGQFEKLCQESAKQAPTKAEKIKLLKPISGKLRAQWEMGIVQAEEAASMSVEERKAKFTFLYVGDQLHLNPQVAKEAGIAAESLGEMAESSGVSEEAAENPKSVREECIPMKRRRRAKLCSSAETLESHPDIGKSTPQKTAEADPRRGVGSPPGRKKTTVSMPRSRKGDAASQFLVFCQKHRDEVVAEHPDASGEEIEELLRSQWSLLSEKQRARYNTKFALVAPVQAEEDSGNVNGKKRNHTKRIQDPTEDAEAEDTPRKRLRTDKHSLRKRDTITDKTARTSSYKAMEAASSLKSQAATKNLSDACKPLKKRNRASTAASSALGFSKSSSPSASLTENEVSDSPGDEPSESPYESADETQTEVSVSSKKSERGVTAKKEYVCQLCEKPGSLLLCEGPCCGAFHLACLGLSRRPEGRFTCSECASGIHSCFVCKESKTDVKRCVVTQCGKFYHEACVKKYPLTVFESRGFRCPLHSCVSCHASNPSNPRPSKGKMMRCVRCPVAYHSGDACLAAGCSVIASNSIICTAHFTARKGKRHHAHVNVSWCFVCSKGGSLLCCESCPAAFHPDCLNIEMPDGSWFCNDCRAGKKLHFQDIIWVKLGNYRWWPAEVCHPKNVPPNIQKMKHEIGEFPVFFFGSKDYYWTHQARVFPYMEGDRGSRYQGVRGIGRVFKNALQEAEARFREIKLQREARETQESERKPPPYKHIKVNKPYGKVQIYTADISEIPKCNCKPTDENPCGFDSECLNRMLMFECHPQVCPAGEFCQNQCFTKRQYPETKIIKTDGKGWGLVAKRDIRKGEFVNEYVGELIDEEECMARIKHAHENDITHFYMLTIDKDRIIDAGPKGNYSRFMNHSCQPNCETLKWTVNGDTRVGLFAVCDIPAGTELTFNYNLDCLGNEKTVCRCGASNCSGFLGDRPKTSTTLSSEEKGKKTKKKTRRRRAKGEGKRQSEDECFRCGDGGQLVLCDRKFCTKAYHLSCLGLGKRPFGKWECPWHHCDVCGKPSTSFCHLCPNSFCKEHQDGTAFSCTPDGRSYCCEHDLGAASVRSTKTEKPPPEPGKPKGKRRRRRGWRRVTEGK

Activity change, negative = inhibition, inactive:
C=CCn1c(SCc2ccc3c(c2)OCO3)nc2scc(-c3ccco3)c2c1=O -0.727%
Cc1cccc(OCC(=O)Nc2ncn[nH]2)c1C -1.78%
N#Cc1ccc(OCC(=O)NCCCn2ccnc2)cc1 0.569%
Cc1cc(OCCn2nc(C(=O)O)c3ccccc3c2=O)ccc1C(C)C 3.2%
COCCCNC(=O)COc1ccc(Cl)c(C)c1 4.26%
COCCNc1nc(-c2ccccc2)nc2ccccc12 -1.67%
CC(=O)c1ccc(NC(=S)NCCc2cccc(Cl)c2)cc1 -0.619%
COCCNC(=O)CN(C(=O)CCC(=O)Nc1nccs1)c1ccc2c(c1)OCO2 -2.09%
CCOC(=O)c1cc(NC(=O)CN2CCCC2)cc(C(=O)OCC)c1 -3.67%
O=C(Cn1cnc2c(cnn2-c2ccccc2)c1=O)OCc1ccccc1 5.97%
CN(C)S(=O)(=O)c1ccc(Cl)c(C(=O)OCC(=O)c2ccco2)c1 3.34%
CN(C(=O)CN1C(=O)S/C(=C\c2ccccc2F)C1=O)C1CCS(=O)(=O)C1 (configuration not stated) -3.15%
COc1ccc(CN(C(=O)c2cccc(OC)c2)C2CCS(=O)(=O)C2)cc1 (configuration not stated) 1.08%
COC(=O)c1nc(NC(=O)c2ccccc2)n[nH]1 5.27%
Cc1ccc(C)c(NC(=S)Nc2cccc3cnccc23)c1 -3.61%
O=C(Nc1cc(Cl)ccc1-n1cncn1)c1cccs1 0.312%
COc1ccc(C(C(=O)NC(C)(C)C)N(C(=O)CCC(=O)Nc2cc(C)on2)c2ccccc2F)cc1 (configuration not stated) -2.94%
COc1cccc(/C=C2\N=C(SC)SC2=O)c1OC 2.72%
Cc1c(C(=O)N2CCN(c3ccc(F)cc3)CC2)sc2ncnc(N3CCN(c4ccccn4)CC3)c12 -5.35%
CC(C)c1nc2oc3c(NCC4CCCO4)ncnc3c2c2c1COC(C)(C)C2 (configuration not stated) 0.299%
COC(=O)c1ccc(Cn2cnc3c(sc4nc(N5CCOCC5)c5c(c43)CCCC5)c2=O)o1 -2.05%
CCO/C=C/C(=O)N(C)CCC#N -0.942%
CCN(CC)C(=O)CSc1nc2ccccc2c(=O)n1CCC(=O)NCc1ccc(F)cc1 -0.892%
COc1cc(NC(=O)CCn2c(=O)oc3ccccc32)cc(OC)c1OC -4.11%
Cc1[nH][nH]c(=O)c1C(c1ccc(-c2cccc(C(=O)O)c2)o1)c1c(C)[nH][nH]c1=O -6.24%
Cc1[nH][nH]c(=O)c1C(c1ccc(-c2ccc(F)cc2)o1)c1c(C)[nH][nH]c1=O -9.54%
O=C(CC1SC2=NCCN2C1=O)Nc1ccccc1 (configuration not stated) -3.49%
Cc1ccc(OCCCC(=O)Nc2ccccc2C(F)(F)F)cc1 2.23%
Cc1cccc(C)c1OCC(O)CNS(=O)(=O)c1ccccc1C(=O)N1CCCCC1 (configuration not stated) 1.21%
Cc1ccc(-n2nc3c(=O)n(CC(=O)NCc4ccccc4)nc(C)c3c2C)cc1 1.17%
Fc1ccc(C2CCNCC2COc2ccc3c(c2)OCO3)cc1 (configuration not stated) -17.5%
CN(C)Cc1cc(O)c(CN(C)C)cc1O -0.805%
Cc1ccc(S(=O)(=O)N2CCOCC2)cc1NC(=O)CSc1ccccn1 5.02%
COc1cc2[nH]c(Cl)c([N+](=O)[O-])c2cc1OC -5.65%
O=C(Nc1cccc(O)c1)c1ccc(Br)cc1 6.71%
COc1cc(/C=C/c2nc3ccccc3c(=O)[nH]2)cc(Cl)c1O -0.715%
CC(=O)Nc1cccc(C(=O)OCc2ccccc2)c1 1.75%
Nc1nc(=S)c2ncn(C3OC(CO)C(O)C3O)c2[nH]1 (configuration not stated) -16.4%
O=C(/C=C/c1ccc(-c2ccccc2)cc1)NCc1cccnc1 0.563%
CC(C)(C)CC(=O)Nc1nnc(SCC(=O)NCc2cccs2)s1 0.34%
C=CCn1c(=NC(=O)c2ccc(S(=O)(=O)N3CCCC3)cc2)sc2cc(NC(C)=O)ccc21 -1.4% [at 5 µM]
CC1(C)NC(=O)N(CCOCCOc2c(Cl)cc(Cl)cc2Cl)C1=O -1.71%
COc1ccc(CC(=O)NC2CCCCCC2)c(OC)c1 6.08%
Cc1cc(-c2n[nH]c(=S)n2N=Cc2cccc(OCc3ccccc3)c2)n[nH]1 -12.1%
CC(C)=NOCC(=O)Nn1c(COc2c(C)cccc2C)nc2ccccc2c1=O -2%
COc1ccc2nc3cccc(OC)c3nc2c1 -3.46%
C=CCOCC(O)Cn1c(N2CCCC2)nc2c1c(=O)n(C)c(=O)n2C (configuration not stated) -1.1%
CSCCC(NC(=O)c1ccccc1Cl)C(=O)NCC(c1ccc(F)cc1)N1CCOCC1 (configuration not stated) -2.03%
COc1cc(C(=O)NC(C)c2ccc3ccccc3c2)cc(Cl)c1O (configuration not stated) -0.34%
COc1ccc(-c2nnc3n2N=C(C)CS3)cc1 1.71%
COc1cccc(-c2nn3c(-c4ccco4)nnc3s2)c1 1.6%
Cn1c(=O)[nH]c2nnc(-c3ccc(Cl)c(Cl)c3)nc2c1=O 4.68%
CCOc1ccccc1NC(=O)C1CCCN1C(=O)c1cccs1 (configuration not stated) 2.24%
CSc1nc(N)nc(N(C)C)n1 2%
O=C(COC(=O)c1ccccc1F)NC1CC1 3.74%
CCOc1ccc(C(CC(=O)O)NC(=O)C23CC4CC(CC(C4)C2)C3)cc1OC (configuration not stated) -0.984%
Cc1nc([N+](=O)[O-])c(C(=O)OCc2ccccc2F)n1C -1.64%
CNc1c(N)n(Cc2ccccc2)c(=O)[nH]c1=O -0.252%
Cc1ccccc1CS(=O)(=O)CC(O)CN1CCCC1=O (configuration not stated) -1.97%
COc1ccc2c(c1)c1nc3ccccc3nc1n2CCn1c(=O)oc2ccccc21 -3.95%
Nc1c(C(=O)NCc2ccc(F)cc2)c2nc3ccccc3nc2n1CCCN1CCOCC1 14.2%
CCc1ccc(N(CC(=O)NCc2ccc3c(c2)OCO3)C(=O)c2csnn2)cc1 -2.38%
CCc1ccc(NC(=O)c2cc(-c3ccc4c(c3)OCO4)on2)cc1 6.08%
COc1ccc(C)cc1COC(=O)c1[nH]c(C)c(C(C)=O)c1C 3.9%
COc1ccc(N(CC(=O)NCCSc2ccccn2)S(C)(=O)=O)cc1 -0.405%
COc1ccc(CNC(=O)CCCn2nc(C)c([N+](=O)[O-])c2C)cc1OC 4.54%
Cc1nc2cc(C(=O)NCc3cccnc3)ccc2n1-c1ccc(F)cc1F -0.772%
Cc1ccc(C(=O)NCCn2c(N)c(C#N)c3nc4ccccc4nc32)cc1 -3.26%
CCOC(=O)CNC(=O)N1CCC(CCC(=O)N(C)Cc2ccccc2)CC1 0.842%
CCCC(=O)Nc1ccc(C(=O)O)cc1NC(=O)CCC 0.918%
O=C(O)c1ccc2cccnc2c1O 0.387%
COc1cccc(NC(=O)c2ccc3c(c2)OCCO3)c1 -3.43%
